High-throughput results from PubChem BioAssay.
Only some compounds are listed: those with a hit (about 3.8% of all), similar ones and a draw of the others.
ATXN2 expr inh – ATXN2 expression inhibition. Potency, µM (titrated, usually from 57 µM), most hits filed as inhibitors. HEK-293 ATXN2-luciferase reporter, luminescence, 24 h. AID 1745845. actives 0.72% (n = 360,000); also: nearly all actives have a fitted effect of over 55% in size
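ATXN2-luciferase reporter cells (luciferase flanked by upstream and downstream ATXN2 gene portions) were treated 24 h at 37 °C with compounds at up to 57 uM. SteadyGlo luminescence gave expression; GF-AFC fluorescence gave viability.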
TGFb SMAD3 inh – inhibitors of TGF-b signaling. HepG2 CAGA-GFP TGF-b/SMAD3 reporter, GFP fluorescence, 18 h; TGF-beta stimulated, 500 pg/mL final. Potency, µM (top dose mostly 46.1 µM), most hits filed as inhibitors. actives 1.2% (n = 410,000). AID 588855; also: nearly all actives have a fitted effect of over 65% in size
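HEPG2 CAGA-GFP reporter cells (1000/well, DMEM with 1% FBS) received compounds, then recombinant TGF-beta at 500 pg/mL final for 18 hours at 37 degrees C. Per-cell GFP summed per well was normalised to unstimulated and stimulated DMSO controls before curve fitting.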
Nrf2 block – inhibitors of Nrf2 signaling | A549 ARE-Fluc reporter, luciferase luminescence, 18-24 h | actives 2.1% (n = 360,000) | AID 504444 | Potency, µM (series often up to 46 µM), usual class: inhibitors; also: nearly all actives have a fitted effect of over 60% in size
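Nrf2 activity is the BugLite luminescence, read 15 min after reagent at room temperature, following CellTiter-Fluor cytotoxicity readout (30 min, 37C). Compound titrations were applied for 18-24 h to 5000 A549 ARE_Fluc cells/well in 5% FBS OPTI-MEM.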
S2 tox – cell viability loss in ATXN counter-screen; actives 0.49% (n = 400,000); AID 651635; S2 cells (HEK-293 line with an ATXN2-luciferase reporter) viability, CellTiter-Fluor protease fluorescence, 24 h; Potency, µM (titrated, usually from 56.7 µM), usual class: cytotoxic; also: nearly all actives have a fitted effect of over 40% in size
HepG2 viability – counter-screen for TGF-b inhibitors: cytotoxicity in HepG2 cells. HepG2 CAGA-GFP viability, ATP luminescence, 18 h. actives 0.76% (n = 410,000). Potency, µM (highest dose often 46.1 µM), hits mostly cytotoxic. AID 588856
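HepG2 CAGA-GFP cells (1000/well, DMEM with 1% FBS) received compound, then TGF-beta at 500 pg/mL final, and were incubated 18 hours at 37 degrees C. Viability was read by CellTiter-Glo luminescence. Media-only wells were set as complete cell-killing and DMSO as no toxicity.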
A549 tox – kills or reduces viability of A549 cells in Nrf2 counter-screen; AID 504648; actives 0.16% (n = 390,000); Potency, µM (doses to about 46 µM), actives largely listed as inhibitors; A549 ARE-Fluc cells, CellTiter-Fluor viability, 18-24 h
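Cytotoxicity counterscreen: CellTiter-Fluor fluorescence was measured in A549 ARE_Fluc cells after 18-24 h of compound exposure in a concentration series. The subsequent BugLite luminescent read reports ARE-luciferase activity.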
Of the large screens only hits and unclear results are named; the others gave an inactive call. Calls follow the shape of the dose curve; as a rule, active = well fitted curve in the direction sought with a large enough effect; inconclusive = small, poorly fitted or top-dose-only effect, or another doubt; inactive = no such curve, though single readings can be large; an effect the other way counts as inactive or inconclusive.

CCCC(=O)O[C@]1(C(=O)CC)CC[C@H]2[C@@H]3CCC4=CC(=O)CC[C@]4(C)[C@H]3[C@@H](O)C[C@@]21C	none (no result: TGFb SMAD3 inh, Nrf2 block, HepG2 viability, A549 tox)
CSc1ccccc1NC(=O)CN(C)C(=O)COc1cccc2cccnc12	TGFb SMAD3 inh inconclusive, HepG2 viability 11µM
Cc1ccc(C2CN(C)C3(C(=O)Nc4ccccc43)C23COc2ccccc2C3=O)cc1 (stereo not drawn)	TGFb SMAD3 inh inconclusive, Nrf2 block inconclusive
O=C(COC(=O)c1ccc2c(c1[N+](=O)[O-])C(=O)c1ccccc1C2=O)NC1CC1	TGFb SMAD3 inh 17.8µM, S2 tox 28.2µM, A549 tox inconclusive
COc1ccc(CCNC(=O)CN(Cc2ccc(Cl)cc2)S(C)(=O)=O)cc1	none (no result: ATXN2 expr inh)
COC(=O)c1ccc(CSC(=N)N)o1	ATXN2 expr inh inconclusive, Nrf2 block inconclusive, S2 tox inconclusive
CN(Cc1ccccc1)C(=O)c1ccc(NC(=O)Cc2ccc(NC(=O)C3CCN(S(=O)(=O)c4cccc([N+](=O)[O-])c4)CC3)cc2)cc1	Nrf2 block inconclusive
COC(=O)CN1C(C(=O)c2ccccc2)=C(OC(=O)c2ccc(C)cc2)c2ccccc2S1(=O)=O	TGFb SMAD3 inh inconclusive, S2 tox inconclusive
COc1ccccc1Nc1nc(NCCCN(C)C)nc(N)c1[N+](=O)[O-]	none
O=C(NCCCN1CCCCCC1)c1ccc2c(c1)sc1nc(-c3ccccc3)cn12	TGFb SMAD3 inh inconclusive, HepG2 viability 16µM (no result: ATXN2 expr inh, S2 tox)
Cc1ccc(Nc2cc(C)nn2-c2nc(C)cc(=O)[nH]2)cc1	ATXN2 expr inh 1.1µM, TGFb SMAD3 inh 2.2µM, Nrf2 block 1.8µM, S2 tox 2µM, A549 tox 13µM
COc1ccc(-n2c(=S)[nH]c3cc(C(=O)NCc4ccccc4OC)ccc3c2=O)c(OC)c1	Nrf2 block inconclusive, S2 tox inconclusive
CCCOc1cccc(C(=O)Nc2cccc(NC(=O)c3ccc(Cl)cc3Cl)c2)c1	TGFb SMAD3 inh inconclusive, Nrf2 block inconclusive
CC1CCN(C(=O)CN2CCSc3ccc(S(=O)(=O)N(C)C)cc32)CC1	S2 tox inconclusive (no result: Nrf2 block)
COc1ccc(-c2onc(C)c2C)cc1S(=O)(=O)NCC1CCN(Cc2ccccc2F)CC1	Nrf2 block inconclusive (no result: ATXN2 expr inh, S2 tox)
Cc1cccc(-n2nc([N+](=O)[O-])c(=NC3CCN(Cc4ccccc4)CC3)n2O)c1	TGFb SMAD3 inh inconclusive, HepG2 viability 16µM, A549 tox inconclusive (no result: ATXN2 expr inh)
CC1CC(C)CN(c2ccc([N+](=O)[O-])nc2)C1 (stereo not drawn)	S2 tox 11.9µM, A549 tox inconclusive
CC(CNC(=O)c1ccc(CSc2nc3ccncc3n2Cc2cccc(F)c2)cc1)c1ccccc1 (stereo not drawn)	TGFb SMAD3 inh 10µM, Nrf2 block inconclusive, S2 tox inconclusive, A549 tox inconclusive
CCC(C(=O)NC1CCCCC1)n1c(SCc2cccc(C)c2)nc2ccncc21 (stereo not drawn)	TGFb SMAD3 inh 13µM, Nrf2 block inconclusive, S2 tox inconclusive, A549 tox inconclusive
COc1ccc(CNC(=O)Cn2c(=O)c3cccn3c3cccnc32)cc1	none (no result: ATXN2 expr inh, S2 tox)
O=[N+]([O-])c1cccc(-c2ccc3nnc(SCc4cccnc4)n3n2)c1	Nrf2 block inconclusive
COc1ccc(CCn2c(C)cc(C(=O)CN3C(=O)C(=O)N(C4CCCC4)C3=O)c2C)cc1OC	Nrf2 block inconclusive, S2 tox inconclusive
O=C(CNc1ccccc1)N/N=C/c1ccc([N+](=O)[O-])o1	ATXN2 expr inh inconclusive, TGFb SMAD3 inh inconclusive, Nrf2 block 18µM, HepG2 viability 11µM, A549 tox inconclusive
Cc1cccc(NS(=O)(=O)c2ccc3c(c2)[C@H]2C=CC[C@H]2[C@@H](c2ccc(F)cc2)N3)c1	TGFb SMAD3 inh inconclusive, Nrf2 block 18µM
Cc1cccc(N2CCN(C(=O)CSCc3c(C)noc3C)CC2)c1C	Nrf2 block 1.84µM
CCN(CC)C(=O)c1csc(Nc2ccc(C)cc2)n1	none
CN(C(=O)c1ccc(NC(=O)Cc2ccc(NC(=O)C3CCCN(C(=O)CCc4ccccc4)C3)cc2)cc1)C1CC1 (stereo not drawn)	Nrf2 block 12µM
Cc1ccc(C)c(NC(=O)CN2C(=O)C3CC=CCC3C2=O)c1 (stereo not drawn)	none (no result: ATXN2 expr inh, Nrf2 block, A549 tox)
CC(C)(C)n1ncc2c(=O)n(Cc3cccc(Oc4ccccc4)c3)cnc21	none (no result: ATXN2 expr inh, Nrf2 block, S2 tox, A549 tox)
COc1ccc(N(C)S(=O)(=O)c2cccc(C(=O)Nc3ccc(-n4cnnn4)cc3)c2)cc1	Nrf2 block inconclusive
COc1ccc(/C=C2\CN(Cc3ccccc3)C/C(=C\c3ccc(OC)c(O)c3)C2=O)cc1O	ATXN2 expr inh 4µM, TGFb SMAD3 inh 5µM, Nrf2 block inconclusive, S2 tox inconclusive, A549 tox inconclusive
CC(C)(C)NC(=O)CSc1nc2ccc(NC(=O)CSc3nnc(N)s3)cc2s1	Nrf2 block 21µM
CC(C)NC(=O)C1CCC(Cn2c(=O)c3sccc3n(CC(=O)NCc3ccccc3)c2=O)CC1 (stereo not drawn)	none
Cc1cccc(NC(=O)C2CCN(S(=O)(=O)c3cccc4nsnc34)CC2)c1	TGFb SMAD3 inh inconclusive, Nrf2 block inconclusive
O=C(Nc1ccccc1)c1cc([N+](=O)[O-])ccc1Cl	none
CC1(C)CC[C@]2(C(=O)O[C@@H]3O[C@H](CO)[C@@H](O)[C@H](O)[C@H]3O)CC[C@]3(C)C(=CCC4[C@@]5(C)CC[C@H](O[C@@H]6O[C@H](C(=O)O)[C@@H](O[C@H]7OC[C@@H](O)[C@@H](O)[C@@H]7O)[C@H](O)[C@H]6O)C(C)(C)C5CC[C@]43C)[C@@H]2C1 (stereo partly drawn)	none
CN(C(=O)c1cccc(NC(=O)Cc2ccc(NC(=O)C3CCCN(C(=O)CCc4ccccc4)C3)cc2)c1)C1CCCC1 (stereo not drawn)	ATXN2 expr inh inconclusive, TGFb SMAD3 inh inconclusive, Nrf2 block 21µM, S2 tox inconclusive, A549 tox inconclusive
Cc1ccc(-n2nnnc2CNC(=O)c2ccc(F)cc2)cc1C	A549 tox inconclusive (no result: ATXN2 expr inh, Nrf2 block, S2 tox)
CC(=O)Nc1ccc(NC(=O)CCNS(=O)(=O)c2cccc3nsnc23)cc1	none
CC(C)c1ccc(-c2nc(N3CCOCC3)[nH]c(=O)c2C#N)cc1	none
COc1ccc(/C=C/C(=O)NCC(=O)N/N=C/c2cc(Br)ccc2OCc2ccccc2)cc1	S2 tox 16µM (no result: Nrf2 block)
CCOc1cc(CNCCSc2nnnn2C)ccc1OCc1ccc(Cl)cc1Cl	ATXN2 expr inh inconclusive, TGFb SMAD3 inh inconclusive, HepG2 viability 11µM, A549 tox inconclusive
CCCCn1nnnc1C(c1ccnc2ccccc12)N1CCN(C/C=C/c2ccccc2)CC1 (stereo not drawn)	TGFb SMAD3 inh inconclusive, S2 tox inconclusive (no result: Nrf2 block, A549 tox)
O=C(Nc1ccccc1)c1nc[nH]c1C(=O)NCCN(CCNC(=O)c1[nH]cnc1C(=O)Nc1ccccc1)CCNC(=O)c1[nH]cnc1C(=O)Nc1ccccc1	TGFb SMAD3 inh 20µM
CCn1c(C)c(C(=O)O)c2cc(OC)c3ccccc3c21	none
COc1ccc(/C=C2\SC(=N)N(c3nccs3)C2=O)cc1OC	ATXN2 expr inh 11.2µM, Nrf2 block inconclusive, S2 tox inconclusive
O=C(/C=C/c1ccco1)Oc1cc(Br)cc(/C=N/NC(=O)c2ccccc2O)c1	ATXN2 expr inh inconclusive, TGFb SMAD3 inh 10µM, Nrf2 block inconclusive, A549 tox inconclusive
COc1ccc(NC(=O)c2c(NC(=O)C(F)(F)F)sc3c2CCCCC3)cc1	TGFb SMAD3 inh inconclusive, Nrf2 block 1.84µM, A549 tox inconclusive
CN(NS(=O)(=O)c1ccc(Br)cc1)c1nc(C(F)(F)F)nc2ccccc12	ATXN2 expr inh inconclusive, TGFb SMAD3 inh inconclusive, Nrf2 block 21µM, A549 tox inconclusive
